# The source made the active and inactive calls. Where a call stands in place of a potency, no number is given. The call rests on the fitted dose curve; in most records, active means well fitted cell-killing curve with a large enough effect; inconclusive means small, poorly fitted or top-dose-only effect; inactive means flat fitted curve, though single readings scatter.
# Assay: Cell Viability - LYMP1-002 - Assay at 24 hr (AID 993)
# Settings: LYMP1-002 lymphoblastoid cells viability; series mostly up to 92.2 µM
# From the text: NIH Chemical Genomics Center [NCGC]
# NIH Molecular Libraries Screening Centers Network [MLSCN]
# National Institutes of Environmental Health Sciences [NIEHS]
# National Toxicology Program [NTP]
# We have developed a 1536-well cell-based assay for quantitative high throughput screening (qHTS) against a number of cell lines to determine in vitro cytotoxicity of small molecules. This particular assay uses a human lymphoblastoid cell line (LYMP1-002) purchased from Coriell Institute for Medical Research.
# NCGC Assay Protocol Summary:
# The CellTiter-Glo luminescent cell viability assay (Promega) is a homogeneous method to measure the number of viable cells in culture. The end point readout of this assay is based on quantitation of intracellular ATP, an indicator of metabolic activity, using the luciferase reaction. Luciferase catalyzes the oxidation of beetle Luciferin to oxyluciferin and light in the presence of ATP. The luminescent signal is proportional to amount of ATP present.
# Using the CellTiter-Glo luminescent cell viability assay, the amount of cellular ATP was measured in the lymphoblastoid cell line with complete culture medium following compound treatment for 24 hours. The assay was performed in opaque white Kalypsys 1536-well plates. In the screen, tetraoctylammonium bromide was used as positive control. Library compounds were measured for their ability to cause acute toxicity in the cell line, as reflected by a decrease in intracellular ATP levels, in a concentration-dependent manner. […] AC50 values were determined from concentration-response data modeled with the standard Hill equation.
# qHTS protocol for CellTiter Glo lymphoblastoid cellular assay
# [Step] [Parameter] [Value] [Description]
# 1. Reagent; 5 uL; 2500 lymphoblastoid cells/well
# 2. Time; 5 hr; 37 C incubation
# 4. Controls; 23 nL; Tetraoctylammonium bromide 6.4pM to 92 uM
# 5. Time; 24 hr; 37 C incubation
# 6. Reagent; 5 uL; CellTiter Glo reagent
# 7. Time; 30 min; Room Temperature
# 8. Detection; Luminescence; Viewlux plate reader
# Keywords: cell viability, cytotoxicity, lymphoblastoid cell line, luminescence, NTPHTS, NTPHTS_NCGC, NIEHS, DSSTox, MLSMR, MLSCN, NIH Roadmap, qHTS, NCGC
row,Structure (SMILES),Potency
1,CCCN(CCC)c1c([N+](=O)[O-])cc(C(F)(F)F)cc1[N+](=O)[O-],inactive
2,ClP(Cl)(Cl)(Cl)Cl,inactive
3,OCCBr,inactive
4,Oc1ccc(Cl)c(Cl)c1Cl,inactive
5,CCN(N=O)C(N)=O,inactive
6,C/C=C/C=O,inactive
7,CCCC[N+](=O)[O-],inactive
8,CSSC,inactive
9,Nc1ncc([N+](=O)[O-])s1,inactive
10,Cc1ccc(N)cc1Cl,inactive
11,OC[P+](CO)(CO)CO,inactive
12,ClCc1ccccc1,inactive
13,CCC/C=N/O,inactive
14,CCCCCCCCCCCCCl,inactive
15,COc1ccc(C=O)cc1,inactive
16,ClCC(Cl)CCl,inactive
17,C=CCc1cc(OC)c2c(c1)OCO2,inactive
18,Cc1ccc2c(c1N)C(=O)c1ccccc1C2=O,inactive
19,c1ccc(OCC2CO2)cc1 (stereo not given),inactive
20,N#CC(Br)Br,inactive

row,Structure (SMILES),Potency
1,Oc1cc(Cl)c(Cl)c(Cl)c1Cl,inactive
2,Brc1ccc(Oc2ccc(Br)cc2Br)c(Br)c1,inactive
3,CCCCCCCCCCCOC(=O)c1ccccc1C(=O)OCCCCCCCCCCC,inactive
4,Cc1cnc[nH]1,inactive
5,CCBr,inactive
6,CCN(CC)CCO,inactive
7,ClC(Cl)Br,inactive
8,CC(Cl)(Cl)Cl,inactive
9,C=CCBr,inactive
10,CC(C)OC(=O)Cc1ccccc1,inactive
11,CC(C)(Cl)Cl,inactive
12,COc1cc(-c2ccc(N)c(OC)c2)ccc1N,inactive
13,c1ccc(N=NNc2ccccc2)cc1,inactive
14,CCCCCc1cc(O)cc(O)c1,inactive
15,CC(Cl)CCl (stereo not given),inactive
16,ClCCBr,inactive
17,Cc1ccc([N+](=O)[O-])cc1,inactive
18,Oc1cccc(Cl)c1,inactive
19,CC(C)(C)OOC(=O)c1ccccc1,inactive
20,Cc1ccc(N)c(C)c1,inactive
